# Results published in PubChem BioAssay (NCATS).
# Values without a mark were called inactive. For part of these data: Potency and affinity values are given separately. The source made the active and inactive calls.
# Experiments:
# [1] = Ebola virus entry assay, green fluorescence channel
# [2] = Ebola virus entry assay, blue channel fluorescence
# [3] = Ebola virus entry assay, green fluorescence channel; remark: listed apart in the source
# [4] = Ebola virus entry assay, ratio channel readout
# [5] = Ebola virus entry assay, blue channel fluorescence; remark: listed apart in the source
# [6] = Ebola virus entry assay, ratio channel
# [7] = Ebola virus entry assay, reporter ratio channel; AC50: Channel type: primary unless noted; outcome: Channel type: primary unless noted
# Throughout, for efficacy: 0% is about no effect.
Compound,efficacy [1],outcome [2],outcome [3],outcome [4],AC50 [5],AC50 [6],AC50 [7],AC50 [2],outcome [7],AC50 [4]
COC(=O)C1=C(C)NC(C)=C(C(=O)OCC(C)C)C1c1ccccc1[N+](=O)[O-] (configuration not stated),55.8%,inactive,inactive,inactive,28.2 µM (active),17.8 µM (active),17.8 µM (active),–,–,–
NC(=O)C(c1ccccc1)(c1ccccc1)[C@@H]1CCN(CCc2ccc3c(c2)CCO3)C1,91.3%,inactive,inactive,inactive,39.8 µM (active),31.6 µM (active),31.6 µM (active),–,–,–
CCCCc1oc2ccc(NS(C)(=O)=O)cc2c1C(=O)c1ccc(OCCCN(CCCC)CCCC)cc1,-249%,–,inactive,inactive,0.891 µM (active),0.891 µM (active),–,7.08 µM (active),inactive [Channel type: confirmation],–
O=C1c2cccc3c2[C@H](CCC3)CN1[C@@H]1CN2CCC1CC2,37.7%,inactive,inactive,inactive,20 µM (active),28.2 µM (active),28.2 µM (active),–,–,–
CCCN(CCc1cccs1)[C@H]1CCc2c(O)cccc2C1,-47.6%,inactive,inactive,inactive,25.1 µM (active),25.1 µM (active),25.1 µM (active),–,–,–
COC(=O)C1=C(C)NC(C)=C(C(=O)OCCN(C)Cc2ccccc2)C1c1cccc([N+](=O)[O-])c1 (configuration not stated),-75%,inactive,inactive,inactive,12.6 µM (active),10 µM (active),10 µM (active),–,–,–
CNCC[C@@H](Oc1ccccc1C)c1ccccc1,103%,inactive,inactive,inactive,10 µM (active),10 µM (active),10 µM (active),–,–,–
CSc1ccc2c(c1)N(CCC1CCCCN1C)c1ccccc1S2 (configuration not stated),-213%,–,inactive,inactive,3.55 µM (active),3.16 µM (active),3.16 µM (active),10 µM (active),–,–
C[C@@H](NCCCc1cccc(C(F)(F)F)c1)c1cccc2ccccc12,-223%,inactive,inactive,inactive,3.98 µM (active),3.55 µM (active),3.55 µM (active),–,–,–
COc1cc(C(C)=O)ccc1OCCCN1CCC(c2noc3cc(F)ccc23)CC1,81.4%,inactive,inactive,inactive,31.6 µM (active),28.2 µM (active),28.2 µM (active),–,–,–
CN1CCc2cccc3c2[C@H]1Cc1ccc(O)c(O)c1-3,61.6%,inactive,inactive,inactive,28.2 µM (active),28.2 µM (active),28.2 µM (active),–,–,–
Fc1ccc([C@@H]2CCNC[C@H]2COc2ccc3c(c2)OCO3)cc1,101%,–,inactive,–,5.01 µM (active),3.98 µM (active),3.98 µM (active),5.62 µM (active),–,5.02 µM (active)
CNCC[C@H](Oc1cccc2ccccc12)c1cccs1,-133%,–,inactive,inactive,6.31 µM (active),3.55 µM (active),3.55 µM (active),11.2 µM (active),–,–
Cc1ccc(NC(=O)c2ccc(CN3CCN(C)CC3)cc2)cc1Nc1nccc(-c2cccnc2)n1,71.5%,inactive,inactive,inactive,22.4 µM (active),12.6 µM (active),12.6 µM (active),–,–,–
CCC(=O)O[C@H]1[C@H](O[C@@H]2[C@@H](C)[C@H](O[C@H]3C[C@@](C)(OC)[C@@H](O)[C@H](C)O3)[C@@H](C)C(=O)O[C@H](CC)[C@@](C)(O)[C@H](O)[C@@H](C)C(=O)[C@H](C)C[C@@]2(C)O)O[C@H](C)C[C@@H]1N(C)C,131%,inactive,inactive,inactive,14.1 µM (active),11.2 µM (active),11.2 µM (active),–,–,–
Cc1ccccc1C(OCCN(C)C)c1ccccc1 (configuration not stated),62.3%,–,inactive,inactive,7.94 µM (active),8.91 µM (active),8.91 µM (active),10 µM (active),–,–
CN(C)CCCN1c2ccccc2CCc2ccc(Cl)cc21,-191%,–,inactive,–,3.16 µM (active),3.16 µM (active),–,7.94 µM (active),inactive [Channel type: confirmation],6.31 µM (active)
CCc1nn(CCCN2CCN(c3cccc(Cl)c3)CC2)c(=O)n1CCOc1ccccc1,111%,inactive,inactive,inactive,39.8 µM (active),31.6 µM (active),31.6 µM (active),–,–,–
CCC(=O)C(CC(C)N(C)C)(c1ccccc1)c1ccccc1 (configuration not stated),118%,inactive,inactive,inactive,10 µM (active),7.94 µM (active),7.94 µM (active),–,–,–
O[C@@H](c1cc(C(F)(F)F)nc2c(C(F)(F)F)cccc12)[C@H]1CCCCN1,-219%,–,inactive,–,1.58 µM (active),1.58 µM (active),1.58 µM (active),7.94 µM (active),–,5.63 µM (active)
CS(=O)(=O)CCNCc1ccc(-c2ccc3ncnc(Nc4ccc(OCc5cccc(F)c5)c(Cl)c4)c3c2)o1,108%,inactive,inactive,inactive,3.55 µM (active),3.98 µM (active),3.98 µM (active),–,–,–
